By AC50 is commonly meant the concentration giving half of the maximal activity seen.

This note sets out measurements from PubChem BioAssay (EPA / NIEHS).

“And” between values parts separate entries of the source, which are not always exact repeats. Equal entries are not always repeated. Inconclusive results are not listed. The source made the active and inactive calls. The calls were made as follows, unless noted: active = hit-call score of the fitted dose curve at least 0.9, where 1 is the maximum; inactive = score below 0.9.

The target in experiment [1] is Myc proto-oncogene protein (Homo sapiens) (UniProt P01106). In words: ATG_Myc_CIS: Attagene CIS-FACTORIAL HepG2 Assay for human Myelocytomatosis (Myc) Proto-Oncogene Transcription Factor (AID 2282990). As to conditions: HepG2, Attagene cis-reporter transcription factor activity; actives raise or lower the signal. Summed up:
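Read-out: fluorescent reporter mRNA fragments resolved by capillary electrophoresis after RT-PCR. Human HepG2 liver cells carried transfected cis-element reporter units and were dosed for 24 h. Gain or loss of signal fitted relative to DMSO baseline.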

Experiment [2] is described as follows: ATG_NF_kB_CIS: Attagene CIS-FACTORIAL HepG2 Assay for human Nuclear Factor Kappa B (NF-kB) (AID 2282991). As to conditions: HepG2 Attagene cis-factorial NF-kB reporter mRNA; actives raise or lower the signal. Summed up: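 After 24 h compound incubation, transfected HepG2 cells yield total RNA; reporter cDNA is PCR-amplified, end-labelled with 6-FAM, HpaI-digested and analysed on a genetic analyser. Endogenous factor activity, DMSO-referenced bidirectional fit.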

Experiment [3] can be described thus: ATG_NRF2_ARE_CIS: Attagene CIS-FACTORIAL HepG2 Assay for human Nuclear Factor Erythroid 2 Related Factor 2 (NFR2) response to Antioxidant Response Elements (ARE) (AID 2282992).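 As to AC50: reporter mRNA level measured by RT-PCR and capillary electrophoresis fluorescence.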 To be noted: HepG2 Attagene ARE/NRF2 reporter, transcription factor activity; actives raise or lower the signal. Summed up: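 Fluorescence intensity of reporter-specific cDNA fragments, separated by capillary electrophoresis, reflects mRNA induction in transfected HepG2 cells at 24 h. Activity is fitted bidirectionally, DMSO serving as baseline.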

The target of experiment [4] is Cellular tumor antigen p53 (Homo sapiens) (UniProt P04637). The experiment is described as follows: ATG_p53_CIS: Attagene CIS-FACTORIAL HepG2 Assay for human p53 Transcription Factor (AID 2282994). To be noted: HepG2 p53 cis-element reporter, Attagene mRNA; actives raise or lower the signal. The gist of the method: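 Transiently transfected HepG2 (multiple cis reporter transcription units); exposure 24 h; reporter RNA via RT-PCR, 6-FAM extension, 2 h HpaI digest at 37 C, CE detection; DMSO baseline.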

Experiment [5] can be described thus: BSK_3C_uPAR: BioMAP Diversity Plus: 3C Assay for Urokinase-type plasminogen activator receptor (uPAR) Biomarker Activity (AID 2282998). As to conditions: BioMAP 3C HUVEC, uPAR biomarker ELISA; actives raise or lower the signal. Summed up: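 Primary human umbilical vein endothelial cells, 3C system; surface uPAR measured by ELISA 24 h after dosing. Cytotoxicity via SRB total protein in parallel cultures; bidirectional fit against DMSO.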
On the technique in general: ELISA stands for enzyme-linked immunosorbent assay.

A short description of experiment [6]: BSK_3C_VCAM1: BioMAP Diversity Plus: 3C Assay for Vascular cell adhesion molecule 1 (VCAM1) Biomarker Activity (AID 2282999). To be noted: BioMAP 3C HUVEC, VCAM1 ELISA, cytokine-stimulated; actives raise or lower the signal. The gist of the method: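 HUVEC primary cells, 24 h compound exposure; VCAM-1 by ELISA; gain/loss of signal fitted bidirectionally vs DMSO baseline.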

Experiment [7] is described as follows: BSK_4H_Eotaxin3: BioMAP Diversity Plus: 4H Assay for Eotaxin 3 Biomarker Activity (AID 2283000).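 As to outcome: CCL26 protein level quantified by ELISA in parallel with SRB cytotoxicity check.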 As to conditions: primary human endothelial cells (HUVEC); actives raise or lower the signal. Summed up: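 HUVEC, 24 h post-dose, ELISA for Eotaxin-3/CCL26. Gain or loss of signal fitted bidirectionally vs DMSO baseline.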
Experiment [8] has as its target human Peroxisome Proliferator-activated Receptor alpha (PPARa), PPARA (gene 5465) (UniProt Q07869). In words: ATG_PPARa_TRANS: Attagene TRANS-FACTORIAL HepG2 Assay for human Peroxisome Proliferator-activated Receptor alpha (PPARa) (AID 2283001; active = hit-call score of the fitted dose curve at least 0.9, where 1 is the maximum). The gist of the method:
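HepG2, transient MRTU transfection, 24 h treatment. RT-PCR → FAM labelling → capillary electrophoresis. Fit vs DMSO, positive direction.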

Read-out in experiment [9]: Intercellular Adhesion Molecule 1 (ICAM1), ICAM1 (gene 3383)
The experiment is described as follows: BSK_3C_ICAM1: BioMAP Diversity Plus: 3C Assay for Intercellular Adhesion Molecule 1 (ICAM1) Biomarker Activity (AID 2283003). As to conditions: primary human endothelial cells (HUVEC); actives raise or lower the signal. Summed up:
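Chemicals are dosed onto primary human umbilical vein endothelium (3C system). After 24 h, ICAM-1 is measured by ELISA, and responses are fitted bidirectionally relative to DMSO.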

The target in experiment [10] is Peroxisome proliferator-activated receptor gamma (Homo sapiens) (UniProt P37231). In words: ATG_PPARg_TRANS: Attagene TRANS-FACTORIAL HepG2 Assay for human Peroxisome Proliferator-activated Receptor-gamma (PPARg) (AID 2283007; active = hit-call score of the fitted dose curve at least 0.9, where 1 is the maximum). The gist of the method:
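Liver-derived HepG2 cells expressing an exogenous NR-Gal4 chimera alongside GAL4-UAS reporter genes; 24 h exposure. Fluorescence of reporter RT-PCR products, separated by capillary electrophoresis, gives mRNA induction relative to DMSO.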

The target in experiment [11] is Nuclear receptor subfamily 1 group I member 2 (Homo sapiens) (UniProt O75469). In words: ATG_PXR_TRANS: Attagene TRANS-FACTORIAL HepG2 Assay for human Pregnane X Receptor (PXR) (AID 2283008; active = hit-call score of the fitted dose curve at least 0.9, where 1 is the maximum). The gist of the method:
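Transient HepG2 transfectants carrying multiplexed reporter transcription units; PXR activity read through a Gal4 chimera. 24 h exposure. RT-PCR/CE fluorescence; upward curve fit referenced to DMSO.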

For experiment [12], the target named is human Retinoic Acid Receptor gamma (RARg), RARG (gene 5916) (UniProt P13631). In words: ATG_RARg_TRANS: Attagene TRANS-FACTORIAL HepG2 Assay for human Retinoic Acid Receptor gamma (RARg) (AID 2283009; active = hit-call score of the fitted dose curve at least 0.9, where 1 is the maximum). Summed up:
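TRANS format measured activity of exogenous NR-GAL4 fusion (RARg) in transfected HepG2 liver cells after 24 h dosing. Induced reporter RNA was detected by RT-PCR/capillary electrophoresis fluorescence, analysed in the positive direction against DMSO.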

Experiment [13] in a line: ATG_NFI_CIS: Attagene CIS-FACTORIAL HepG2 Assay for human Nuclear Factor I (NFI) (AID 2282989). As to conditions: HepG2 cis-regulatory reporter, NFI response element transcription; actives raise or lower the signal. The gist of the method: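 Endogenous TF activity in HepG2 cells transiently transfected with cis-element-driven multiplexed reporter units, read 24 h after dosing. Reporter mRNA quantified by RT-PCR, 6-FAM labelling, HpaI digestion and capillary electrophoresis; bidirectional fit versus DMSO.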

Experiment [14] is described as follows: ATG_Oct_MLP_CIS: Attagene CIS-FACTORIAL HepG2 Assay for human Octamer-Binding Transcription Factor (Oct) (AID 2282993). As to conditions: HepG2 Attagene cis-factorial Oct reporter, mRNA; actives raise or lower the signal. The gist of the method: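 HepG2 cells transiently transfected with cis-element-driven reporter transcription units (endogenous TF activity); 24 h compound exposure. Reporter mRNA quantified by RT-PCR, 6-FAM labelling, HpaI digestion and capillary electrophoresis; bidirectional fit versus DMSO baseline.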

Experiment [15] has as its target human Peroxisome Proliferator-activated Receptor delta (PPARd), PPARD (gene 5467) (UniProt Q03181). The experiment is described as follows: ATG_PPARd_TRANS: Attagene TRANS-FACTORIAL HepG2 Assay for human Peroxisome Proliferator-activated Receptor delta (PPARd) (AID 2283002; active = hit-call score of the fitted dose curve at least 0.9, where 1 is the maximum). The gist of the method: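 Read-out: reporter mRNA induction, quantified by fluorescent RT-PCR products resolved by capillary electrophoresis. Human HepG2 liver cells carried transiently transfected Gal4-UAS reporter constructs with chimeric NR-Gal4 fusions. Cells were dosed for 24 h; DMSO served as baseline.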

Experiment [16] concerns the target human Retinoic Acid Receptor beta (RARb), RARB (gene 5915) (UniProt P10826). In words: ATG_RARb_TRANS: Attagene TRANS-FACTORIAL HepG2 Assay for human Retinoic Acid Receptor beta (AID 2283004; active = hit-call score of the fitted dose curve at least 0.9, where 1 is the maximum). The gist of the method: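 HepG2 cells transiently transfected with multiplexed GAL4-UAS reporter units expressing chimeric NR–Gal4 fusions; 24 h compound exposure. Reporter mRNA quantified by RT-PCR, 6-FAM labelling, HpaI digestion and capillary electrophoresis; gain-of-signal fitted against DMSO baseline.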

Experiment [17] can be described thus: BSK_3C_Proliferation: Cell Proliferation Assessment in the BioMAP Diversity Plus: 3C Assay (AID 2283006).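 As to AC50: potency may reflect either rise or fall in cell number versus DMSO.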 As to conditions: primary human endothelial cells (HUVEC). Summed up: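 Cells (human umbilical vein endothelial, sub-confluent) receive test chemical; after 48 h they are fixed in 10% trichloroacetic acid, stained with 0.1% SRB and read at 560 nm. Activity is referenced to DMSO, fitting increases and decreases.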

Experiment [18] has as its target Retinoic acid receptor alpha (Homo sapiens) (UniProt P10276). The experiment is described as follows: ATG_RARa_TRANS: Attagene TRANS-FACTORIAL HepG2 Assay for human Retinoic Acid Receptor alpha (RARa) (AID 2283005; active = hit-call score of the fitted dose curve at least 0.9, where 1 is the maximum). The gist of the method: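 HepG2 transiently transfected with multiplex GAL4-UAS reporter units including a human RARa–GAL4 chimera; 24 h compound exposure. Reporter mRNA quantified by RT-PCR, 6-FAM labeling and capillary electrophoresis; gain of signal versus DMSO.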

A short description of experiment [19]: BSK_3C_TissueFactor: BioMAP Diversity Plus: 3C Assay for Tissue Factor Biomarker Activity (AID 2282997). As to conditions: BioMAP 3C HUVEC, tissue factor biomarker readout; actives raise or lower the signal. The gist of the method:
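Readout: Tissue Factor ELISA. Cells: human primary umbilical vein endothelium. Time: 24 h after dosing. Analysis: bidirectional fit, DMSO baseline.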

Sequence of Nuclear receptor subfamily 1 group I member 2 (Homo sapiens) (O75469 whole entry, looked up, the tested form may be a part): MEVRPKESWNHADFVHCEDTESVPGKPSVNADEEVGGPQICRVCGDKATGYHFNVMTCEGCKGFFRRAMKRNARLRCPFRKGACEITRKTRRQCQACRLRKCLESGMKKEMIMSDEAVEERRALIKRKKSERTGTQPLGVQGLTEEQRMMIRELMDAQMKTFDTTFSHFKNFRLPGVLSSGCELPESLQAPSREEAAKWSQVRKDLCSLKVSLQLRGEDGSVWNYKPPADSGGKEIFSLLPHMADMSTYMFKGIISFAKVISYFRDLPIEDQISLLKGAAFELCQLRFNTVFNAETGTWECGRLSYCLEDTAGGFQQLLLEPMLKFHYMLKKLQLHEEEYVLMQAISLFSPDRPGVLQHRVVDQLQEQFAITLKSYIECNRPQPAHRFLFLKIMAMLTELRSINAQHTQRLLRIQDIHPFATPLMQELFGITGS
Sequence of Cellular tumor antigen p53 (Homo sapiens) (P04637 whole entry, looked up): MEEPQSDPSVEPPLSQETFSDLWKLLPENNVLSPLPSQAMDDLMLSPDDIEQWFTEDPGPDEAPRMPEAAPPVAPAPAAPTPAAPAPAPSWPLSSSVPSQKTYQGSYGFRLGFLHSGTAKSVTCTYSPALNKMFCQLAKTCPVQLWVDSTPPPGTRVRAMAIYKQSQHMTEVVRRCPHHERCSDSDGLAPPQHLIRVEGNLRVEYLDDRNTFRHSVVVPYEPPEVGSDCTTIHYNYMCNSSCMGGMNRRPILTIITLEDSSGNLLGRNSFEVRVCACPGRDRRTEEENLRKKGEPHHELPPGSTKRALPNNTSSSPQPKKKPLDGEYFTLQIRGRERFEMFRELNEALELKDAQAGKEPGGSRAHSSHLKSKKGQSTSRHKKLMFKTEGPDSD
Sequence of Myc proto-oncogene protein (Homo sapiens) (P01106 whole entry, looked up, the tested form may be a part): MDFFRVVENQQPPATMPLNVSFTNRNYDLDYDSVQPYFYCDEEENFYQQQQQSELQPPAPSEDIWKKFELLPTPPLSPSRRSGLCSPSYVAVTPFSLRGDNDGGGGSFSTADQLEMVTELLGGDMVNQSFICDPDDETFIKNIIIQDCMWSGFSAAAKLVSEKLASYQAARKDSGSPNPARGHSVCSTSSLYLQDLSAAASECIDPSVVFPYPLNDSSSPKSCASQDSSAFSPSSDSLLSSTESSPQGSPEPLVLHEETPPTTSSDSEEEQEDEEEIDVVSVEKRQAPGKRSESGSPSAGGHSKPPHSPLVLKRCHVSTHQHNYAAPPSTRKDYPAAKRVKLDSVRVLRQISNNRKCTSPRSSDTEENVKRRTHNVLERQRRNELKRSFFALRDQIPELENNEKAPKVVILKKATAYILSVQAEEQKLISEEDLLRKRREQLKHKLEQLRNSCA
Sequence of human Peroxisome Proliferator-activated Receptor alpha (PPARa), PPARA (gene 5465) (Q07869 whole entry, looked up): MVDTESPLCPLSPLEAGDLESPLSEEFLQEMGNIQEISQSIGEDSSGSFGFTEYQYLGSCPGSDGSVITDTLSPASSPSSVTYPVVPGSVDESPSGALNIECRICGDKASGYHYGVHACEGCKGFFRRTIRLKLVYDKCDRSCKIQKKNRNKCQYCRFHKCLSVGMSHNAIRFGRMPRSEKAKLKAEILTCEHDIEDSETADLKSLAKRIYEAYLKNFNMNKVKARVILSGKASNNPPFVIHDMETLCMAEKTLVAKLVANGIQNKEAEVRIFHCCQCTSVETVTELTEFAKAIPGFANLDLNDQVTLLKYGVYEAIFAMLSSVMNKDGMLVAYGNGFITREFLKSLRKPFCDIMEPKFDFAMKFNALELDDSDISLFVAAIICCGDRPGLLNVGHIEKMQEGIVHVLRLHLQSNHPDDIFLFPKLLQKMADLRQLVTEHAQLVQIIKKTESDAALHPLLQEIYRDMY
Sequence of Peroxisome proliferator-activated receptor gamma (Homo sapiens) (P37231 whole entry, looked up, the tested form may be a part): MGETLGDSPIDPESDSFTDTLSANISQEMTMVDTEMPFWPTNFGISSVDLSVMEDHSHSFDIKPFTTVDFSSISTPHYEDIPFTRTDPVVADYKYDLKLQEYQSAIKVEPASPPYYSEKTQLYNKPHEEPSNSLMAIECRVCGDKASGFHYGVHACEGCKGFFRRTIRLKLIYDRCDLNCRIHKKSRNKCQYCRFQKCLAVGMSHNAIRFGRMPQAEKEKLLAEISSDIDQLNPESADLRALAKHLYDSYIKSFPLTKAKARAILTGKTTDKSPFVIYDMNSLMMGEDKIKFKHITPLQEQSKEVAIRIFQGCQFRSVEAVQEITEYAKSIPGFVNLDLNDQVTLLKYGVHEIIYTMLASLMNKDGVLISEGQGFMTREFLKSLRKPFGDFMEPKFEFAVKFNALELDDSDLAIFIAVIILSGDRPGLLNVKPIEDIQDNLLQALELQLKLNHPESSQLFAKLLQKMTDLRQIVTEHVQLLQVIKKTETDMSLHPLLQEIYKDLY
Sequence of human Peroxisome Proliferator-activated Receptor delta (PPARd), PPARD (gene 5467) (Q03181 whole entry, looked up, the tested form may be a part): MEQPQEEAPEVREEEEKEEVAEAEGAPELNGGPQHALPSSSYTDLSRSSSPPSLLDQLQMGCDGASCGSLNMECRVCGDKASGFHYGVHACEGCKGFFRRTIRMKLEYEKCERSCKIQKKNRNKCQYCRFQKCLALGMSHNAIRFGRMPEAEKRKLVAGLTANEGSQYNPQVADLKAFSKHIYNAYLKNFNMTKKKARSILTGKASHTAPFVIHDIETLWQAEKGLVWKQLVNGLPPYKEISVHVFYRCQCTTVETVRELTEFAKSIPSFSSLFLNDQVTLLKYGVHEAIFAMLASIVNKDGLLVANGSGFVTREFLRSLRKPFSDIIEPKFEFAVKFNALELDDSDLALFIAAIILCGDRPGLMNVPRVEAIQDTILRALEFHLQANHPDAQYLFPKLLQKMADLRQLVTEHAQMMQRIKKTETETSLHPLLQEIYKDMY
Sequence of human Retinoic Acid Receptor gamma (RARg), RARG (gene 5916) (P13631 whole entry, looked up, the tested form may be a part): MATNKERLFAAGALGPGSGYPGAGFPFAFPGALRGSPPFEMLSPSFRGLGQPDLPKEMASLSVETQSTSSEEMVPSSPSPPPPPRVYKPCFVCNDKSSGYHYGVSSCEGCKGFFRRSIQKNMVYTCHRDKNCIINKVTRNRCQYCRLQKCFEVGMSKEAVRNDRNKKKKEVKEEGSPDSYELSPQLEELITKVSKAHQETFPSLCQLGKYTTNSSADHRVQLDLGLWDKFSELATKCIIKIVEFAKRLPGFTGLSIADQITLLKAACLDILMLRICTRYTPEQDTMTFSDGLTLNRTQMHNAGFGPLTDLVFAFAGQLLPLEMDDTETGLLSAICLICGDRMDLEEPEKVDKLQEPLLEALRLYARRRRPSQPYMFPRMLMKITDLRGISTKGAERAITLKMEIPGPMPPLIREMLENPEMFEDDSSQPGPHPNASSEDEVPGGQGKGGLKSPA
Sequence of human Retinoic Acid Receptor beta (RARb), RARB (gene 5915) (P10826 whole entry, looked up, the tested form may be a part): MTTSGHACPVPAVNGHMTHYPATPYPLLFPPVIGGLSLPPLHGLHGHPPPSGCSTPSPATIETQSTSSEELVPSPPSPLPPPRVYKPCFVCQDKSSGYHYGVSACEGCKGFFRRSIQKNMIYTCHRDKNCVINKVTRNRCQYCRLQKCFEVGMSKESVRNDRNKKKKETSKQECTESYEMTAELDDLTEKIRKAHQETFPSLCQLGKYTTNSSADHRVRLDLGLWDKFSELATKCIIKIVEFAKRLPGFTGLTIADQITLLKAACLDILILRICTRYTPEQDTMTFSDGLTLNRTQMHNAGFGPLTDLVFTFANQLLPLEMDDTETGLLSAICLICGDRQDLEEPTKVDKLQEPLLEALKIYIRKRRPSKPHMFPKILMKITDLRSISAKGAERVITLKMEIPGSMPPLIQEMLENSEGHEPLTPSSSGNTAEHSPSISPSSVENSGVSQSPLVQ
Sequence of Retinoic acid receptor alpha (Homo sapiens) (P10276 whole entry, looked up, the tested form may be a part): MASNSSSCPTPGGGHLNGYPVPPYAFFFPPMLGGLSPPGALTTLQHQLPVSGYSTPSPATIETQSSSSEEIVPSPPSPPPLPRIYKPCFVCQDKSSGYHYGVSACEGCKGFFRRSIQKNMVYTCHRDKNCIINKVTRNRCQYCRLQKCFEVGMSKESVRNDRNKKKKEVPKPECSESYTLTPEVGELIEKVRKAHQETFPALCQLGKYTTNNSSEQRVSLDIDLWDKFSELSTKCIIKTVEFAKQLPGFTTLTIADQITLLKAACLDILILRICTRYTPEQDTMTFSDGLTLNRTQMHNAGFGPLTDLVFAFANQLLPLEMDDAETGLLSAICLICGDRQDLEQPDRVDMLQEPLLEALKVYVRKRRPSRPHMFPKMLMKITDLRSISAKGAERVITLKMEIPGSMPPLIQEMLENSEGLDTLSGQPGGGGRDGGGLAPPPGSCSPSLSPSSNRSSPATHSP

As to `CC(=O)Nc1ccc(N=Nc2cc(C)ccc2O)cc1`, the call in experiment [1], in experiment [2], in experiment [4], in experiment [5], in experiment [8] and in [9] was inactive. The result in experiment [12] was inactive. Besides, the AC50 is 1.42 µM (active) in experiment [3]; 2.69 µM (active) in experiment [6]; 20 µM (active) in experiment [7]; 32.3 µM (active) in experiment [10]; 14.1 µM (active) in [11].
`C(=C(c1ccccc1)c1ccccc1)c1ccccc1`: the result in experiment [13], in experiment [1], in [2], in [14], in experiment [4] and in experiment [15] was inactive. Also, the outcome in experiment [10] and in experiment [12] was inactive. The results for the AC50 in [3] and in [11] were 25.2 µM (active) and 7.71 µM (active), respectively.
Regarding `C=CC(=O)OCC(F)(F)C(F)(F)C(F)(F)C(F)(F)COC(=O)C=C`, the half-maximal activity concentration (AC50) is 50 µM (active) in [13]; 65.2 µM (active) in experiment [1]; 38.4 µM (active) in experiment [2]; 12.8 µM (active) in experiment [3]; 21.5 µM (active) in experiment [14]; 79.4 µM (active) in [4]. For the same compound, the AC50 is 22.9 µM (active) and 28.2 µM (active) in experiment [5]; 26.7 µM (active) and 21.6 µM (active) in experiment [6]; 9.61 µM (active) and 8.46 µM (active) in experiment [17]; 37.8 µM (active) in experiment [10]. For the same compound, the result in experiment [8], in experiment [15], in experiment [16] and in experiment [11] was inactive.
Take `C=CC(F)(F)C(F)(F)C(F)(F)C(F)(F)C(F)(F)C(F)(F)C(F)(F)C(F)(F)F`: the compound was classed as inactive in experiment [1], in [2], in [3], in experiment [14], in experiment [4] and in experiment [5]. The outcome in experiment [6], in [8], in experiment [15], in experiment [9], in [18] and in [17] was inactive. Also, the outcome in [10] and in experiment [12] was inactive.
Take `OCCCC(F)(F)C(F)(F)C(F)(F)F`: the compound was classed as inactive in [13], in experiment [1], in [2], in experiment [3], in experiment [14] and in experiment [19]. The outcome in experiment [5], in experiment [6], in experiment [7], in experiment [8], in experiment [15] and in experiment [17] was inactive. Also, the compound was classed as inactive in [10], in experiment [11] and in experiment [12].
Consider `C=C(C)C(=O)OCC(F)(F)C(F)(F)C(F)(F)C(F)(F)C(F)(F)C(F)(F)C(F)(F)F`, for which the compound was called inactive in experiment [13], in experiment [1], in experiment [2], in [3], in [4] and in experiment [19]. Also, the outcome in [5], in experiment [6], in [15], in [9], in experiment [16] and in experiment [17] was inactive. Also, the call in [10], in [11] and in experiment [12] was inactive.
Consider `CC(C)=CCCC(C)CCOC(=O)C(C)C` (stereo not given), for which the result in experiment [13], in experiment [1], in [2], in experiment [3], in experiment [14] and in [8] was inactive. In addition, the compound was called inactive in experiment [15], in experiment [10] and in [11].
Consider `FC(F)(F)C(F)(F)CNCC(F)(F)C(F)(F)F`, for which the call in experiment [13], in experiment [1], in [2], in [3], in experiment [14] and in experiment [19] was inactive. The outcome in experiment [5], in experiment [6], in [7], in [8], in [15] and in experiment [9] was inactive. Moreover, the outcome in [17], in [10], in experiment [11] and in experiment [12] was inactive.
